The source of these data is PubChem BioAssay.

Experiment [1] is described as follows: inhibitors of larval lipid processing in zebrafish, primary screen, whole organism, PED6 fluorescence, gall bladder and intestine (AID 686;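 active means a full or partial loss of lipid-probe fluorescence in the fish gall bladder, intestine or both, judged by eye; inactive means no fluorescence loss, or compound toxic to the fish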;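 further: larvae 5 to 7 days old with five fish per well; signal comes from phospholipase A2 cleavage of quenched PED6 carried via bile; overnight exposure to compound and PED6 before scoring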). As to conditions: Zebrafish larvae PED6 lipid processing, fluorescence scoring; screened at 20 µM (by protocol).
Experiment [2] can be described thus: loss of swimming-algae plug formation – whole organism, Chlamydomonas reinhardtii, WT vs cilia-less mutant, absorbance, 96-well, primary screen (AID 463189).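 Further: 0% = wild type cc124 cells in DMSO and 100% = ciliumless bld1 mutant cells.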 As to conditions: Chlamydomonas reinhardtii gravitaxis, OD600 absorbance, 2 days; at 10 µM; stronger effect = higher value.
The nature of experiment [3]: inhibitors of TNFa-induced NFkB p65 translocation, primary screen, imaging, HUVEC, MLSMR starter and 10KST1 sets (AID 438;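 active means inhibition above 20% together with a positive visual image hit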;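 further: compound added about 3h40 before a 20 min TNFalpha stimulation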;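 on inhibition: signal is the nuclear over cytoplasmic p65 intensity ratio per well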). The note with it: HUVEC TNFa-induced p65 nuclear translocation; cell count: measured here: nuclei count (cytotoxicity indicator), at 2.08 µM; inhibition: at 2 µM, stronger effect = higher value, 0% TNFa-plus-vehicle, 100% no-TNFa wells.
Experiment [4] in a line: endothelial E-selectin expression blockers – imaging, HUVEC, immunofluorescence, MLSMR starter and 10KST1 sets, primary screen (AID 487;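 active means visually confirmed hit in the image check and inhibition above 20%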;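 on inhibition: signal is fraction of cell area covered by stained E-selectin grains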;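 on nuclei count: 100% = median nuclei count of all wells on the same plate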). The note with it: HUVEC TNFalpha-induced E-selectin immunofluorescence imaging, at 2 µM; inhibition: stronger effect = higher value; nuclei count: measured here: cell number, toxicity.
Experiment [5] can be described thus: Primary imaging screen for DUSP6 inhibitors that restore phospho-Erk in transfected HeLa cells, chemical complementation (AID 609;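 active means compounds giving at least 50% inhibition in the cell-based MKP-3 phosphatase rescue imaging test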;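 on inhibition: phospho-Erk level distribution per well compared with pooled transfected vehicle control wells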). The note with it: HeLa MKP-3 transfected, phospho-Erk imaging KS statistic, at 10 µM, cells stimulated with TPA for 15 min.
Experiment [6] concerns the target Dual specificity protein phosphatase 6 (Homo sapiens) (UniProt Q16828). Described as above. The note with it: HeLa MKP-3 transfected, phospho-Erk imaging KS statistic; at 10 µM; stronger effect = higher value; cells stimulated with TPA for 15 min.
The target of experiment [7] is Voltage-gated potassium channel subunit beta-2 (Rattus norvegicus) (UniProt P62483). The experiment can be described thus: inhibitors of rat Kvbeta2 reductase activity – biochemical, NADPH fluorescence, primary screen (AID 622;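 active means fluorescence slope higher than the sample average by over 3 SD, cut at about -0.22 in these data, passing the limit was not always enough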;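 further: slope of raw intensity against log time taken from 70 to 1610 s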). As to conditions: recombinant KvBeta, 4-cyanobenzaldehyde reduction, at 10 µM, stronger effect = higher value.
For experiment [8] the target is unchanged. The experiment can be described thus: enhancers of rat Kvbeta2 NADPH turnover – biochemical, NADPH fluorescence, primary screen (AID 623;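 active means NADPH fluorescence slope more negative than the mean of all samples by about 3 SD, 99.7% confidence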;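 further: fluorescence intensity change per second fitted from 20 to 320 s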). The note with it: Recombinant KvBeta, NADPH fluorescence decrease slope, 10 min; at 10 µM; stronger effect = lower value.
Experiment [9] deals with Alpha-2C adrenergic receptor (Homo sapiens) (UniProt P18825). The experiment can be described thus: compounds altering alpha2C-coupled GIRK flux – cell-based, HEK293 alpha2C/GIRK1/2, thallium flux, primary screen (AID 624;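 active means fluorescence slope after compound addition differing from the mean of all screened samples at 99.7% confidence, in either direction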;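 further: slope of fluorescence ratio to pre-addition baseline per second over 15 to 24 s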). As to conditions: thallium flux BTC fluorescence, at 10 µM, actives lie on both sides.
A short description of experiment [10]: blockers of RIG-like receptor reporter activation – cell-based, Sendai virus stimulus, luciferase, 10K MLSCN set, TLR/RLR signaling modifier project, primary screen (AID 602276;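 active means inhibition at or above 50% at 10 µM; inactive means inhibition below 50%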;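 further: firefly luciferase from ISG56 promoter only with Renilla not read in this screen; 0% = Sendai virus plus DMSO and 100% = medium plus DMSO without virus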). As to conditions: HEK293 RL24 IRF3 luciferase reporter, at 10 µM, stronger effect = higher value. On the technique in general: In a reporter assay the amount or activity of a reporter protein is the signal.

A short description of experiment [11]: TLR3 IRF3 reporter activation blockers – cell-based, poly I:C stimulus, luciferase, 10K MLSCN set, primary screen (AID 602277;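 active means inhibition of the reporter signal at or above 50%; inactive means inhibition below 50%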). The note with it: HEK293-TLR3 RL24 IRF3 luciferase reporter, at 10 µM, stronger effect = higher value.
The mark [12] stands for this setting: measured here: cell density z-score.
Where [13] appears, read: measured here: nuclear c-Myc green intensity z-score.
Setting [14] is: measured here: nuclear pErk red intensity z-score, stronger effect = higher value.

Molecules are shown by their SMILES. Calls of active or inactive are those of the source.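 How the source made its calls, unless noted: active means inhibition at or above 50% relative to wild type and mutant plate controls; inactive means inhibition below 50%.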

Sequence of Voltage-gated potassium channel subunit beta-2 (Rattus norvegicus) (P62483 whole entry, looked up): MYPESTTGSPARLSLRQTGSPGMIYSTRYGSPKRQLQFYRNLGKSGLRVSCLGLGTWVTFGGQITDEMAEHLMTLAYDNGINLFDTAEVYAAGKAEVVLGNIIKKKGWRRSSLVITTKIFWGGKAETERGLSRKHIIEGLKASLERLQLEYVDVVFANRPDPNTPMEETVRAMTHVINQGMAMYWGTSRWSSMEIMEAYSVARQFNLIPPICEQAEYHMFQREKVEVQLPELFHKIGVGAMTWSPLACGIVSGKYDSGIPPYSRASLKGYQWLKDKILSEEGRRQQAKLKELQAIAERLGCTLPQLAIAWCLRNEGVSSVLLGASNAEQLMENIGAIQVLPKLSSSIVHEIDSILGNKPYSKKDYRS
Sequence of Alpha-2C adrenergic receptor (Homo sapiens) (P18825 whole entry, looked up): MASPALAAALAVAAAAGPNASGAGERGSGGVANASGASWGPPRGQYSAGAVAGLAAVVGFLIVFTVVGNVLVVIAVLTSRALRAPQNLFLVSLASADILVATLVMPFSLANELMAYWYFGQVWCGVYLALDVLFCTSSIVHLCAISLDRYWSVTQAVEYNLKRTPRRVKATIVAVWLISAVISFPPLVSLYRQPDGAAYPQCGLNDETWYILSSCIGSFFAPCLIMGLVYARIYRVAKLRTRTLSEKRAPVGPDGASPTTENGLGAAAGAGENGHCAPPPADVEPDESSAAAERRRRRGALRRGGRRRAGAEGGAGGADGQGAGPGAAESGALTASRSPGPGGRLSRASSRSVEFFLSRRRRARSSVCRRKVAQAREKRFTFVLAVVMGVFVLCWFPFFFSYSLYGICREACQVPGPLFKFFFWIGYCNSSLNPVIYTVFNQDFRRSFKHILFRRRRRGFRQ
Sequence of Dual specificity protein phosphatase 6 (Homo sapiens) (Q16828 whole entry, looked up): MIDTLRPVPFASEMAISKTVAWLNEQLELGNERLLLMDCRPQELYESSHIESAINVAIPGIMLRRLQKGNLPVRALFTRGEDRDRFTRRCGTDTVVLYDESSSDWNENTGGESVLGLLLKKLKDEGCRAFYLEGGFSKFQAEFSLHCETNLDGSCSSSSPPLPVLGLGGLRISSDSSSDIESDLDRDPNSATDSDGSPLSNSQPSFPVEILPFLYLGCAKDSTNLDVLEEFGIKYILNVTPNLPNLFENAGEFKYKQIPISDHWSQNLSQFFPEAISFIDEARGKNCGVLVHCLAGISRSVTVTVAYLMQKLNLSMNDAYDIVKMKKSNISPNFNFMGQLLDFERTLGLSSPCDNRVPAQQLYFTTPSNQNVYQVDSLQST

For `CC(C)C12CN3CC(C(C)C)(CN(C1)C3c1ccc3c(c1)OCO3)C2=O` (configuration not stated), the compound was called inactive in experiment [1]. What is called inhibition is the drop in the measured response relative to a control, in per cent. Regarding `Fc1ccc(C(OCCCc2cnc[nH]2)c2ccc(F)cc2)cc1`, the inhibition in experiment [2] is -0.416% (inactive). As for `CCCCCCC/C=C\CCCCCCCCC(=O)O`, in [2], the inhibition is 9.07% (inactive). Consider `NC(N)=NCCSSCCN=C(N)N`, for which, in [2], the inhibition is -8.7% (inactive).

Take `N[C@@H](Cc1ccc(F)cc1)C(=O)O`: the inhibition in experiment [2] is 2.39% (inactive). Same read-out and setting: the figure for `Cc1cc(N)c2ccccc2[n+]1CCCCCCCCCCCCCC[n+]1c(C)cc(N)c2ccccc21` is 154% (active); for `CC1CN(S(=O)(=O)c2cccc3cnccc23)CCN1` (configuration not stated) it is 5.73% (inactive).

Turning to `CC(C)COC(=O)OCN1C(=O)CN(CCN2CC(=O)N(COC(=O)OCC(C)C)C(=O)C2)CC1=O`, in experiment [2], the inhibition is 5.88% (inactive). Still for that read-out and setting: the result for `CNCCC(Oc1ccccc1C)c1ccccc1` (configuration not stated) reads 10.9% (inactive); that for `NC(Cc1ccc(Cl)cc1)C(=O)O` (configuration not stated), -1.92% (inactive); that for `Nc1nc(Cl)nc2c1ncn2[C@@H]1O[C@H](COP(=O)(O)OP(=O)(O)OP(=O)(O)O)[C@H](O)C1O` (some centres not stated), 0.076% (inactive). Same read-out and setting: the figure for `O=C1c2c(O)cc(O)cc2OC(c2ccc(O)c(O)c2)C1O` (configuration not stated) is -16.9% (inactive); for `NC(N)=NC(N)=Nc1ccccc1` it is 4.74% (inactive). Take `O=C(O)[C@@H]1C[C@H](C(=O)O)N1`: in experiment [2], the inhibition is 1.3% (inactive).

With `O=c1cc(O)cc(/C=C/c2ccc(O)c(O)c2)o1`, the inhibition in experiment [2] is -6.22% (inactive). On the same count and under the same terms, the figure for `CCCCCCCCCCCCCCCCCC(=O)OC(CC(=O)O)C[N+](C)(C)C` (configuration not stated) is 6.23% (inactive); for `COc1cccc(C(=O)NCCN2CCN(c3ccc(Cl)cc3)CC2)c1` it is 0.497% (inactive); for `CN1CCc2cc(O)c(O)cc2C(c2ccccc2)C1` (configuration not stated) it is 2.5% (inactive). For `COc1ccccc1N1CCN(CCCCNC(=O)c2ccc3ccccc3c2)CC1`, the inhibition in experiment [2] is 6.15% (inactive). Same read-out and setting: the figure for `C[C@@](Cc1ccc(O)c(O)c1)(NN)C(=O)O` is -8.89% (inactive). With `COc1ccc2cc([C@H](C)C(=O)O)ccc2c1`, the cell count in [3] stood at 649. The inhibition in experiment [3] is -0.4% (inactive); in [4] it was -51.6% (inactive); in [6] it was 5.42% (inactive); in experiment [10] it was 13.2% (inactive); in experiment [11], 30.5% (inactive). Moreover, the nuclei count in [4] amounted to 120%. Further, the z-score is -0.246 in experiment [5] (setting [12]), 0.258 in [5] (setting [13]) and 0.308 in experiment [5] (setting [14]). Further, the fluorescence slope in experiment [7] is -0.491 (inactive). Also, in experiment [8], the NADPH fluorescence slope is -6.7e-05 (inactive). Besides, in experiment [9], the slope is 0.00486 (inactive). For `CN1CCCC1CCOC(C)(c1ccccc1)c1ccc(Cl)cc1` (configuration not stated), the inhibition in [2] was 11.5% (inactive).

As for `CC1=C(CC(=O)O)c2cc(F)ccc2/C1=C\c1ccc(S(C)=O)cc1` (configuration not stated), in experiment [2], the inhibition was 5.19% (inactive). Still for that read-out and setting: the figure for `NNCCc1ccccc1` is 3.74% (inactive); for `CN1CC(O)C(O)C(O)C1CO` (configuration not stated) it is 10.5% (inactive); for `O=C(O)c1ccccc1Nc1ccccc1` it is 8.09% (inactive). Turning to `CCN(CC)CCCC(C)Nc1ccnc2cc(Cl)ccc12` (configuration not stated), the inhibition in experiment [2] was 0.95% (inactive). The same measure, in the same setting: the result for `Nc1ncnc2c1ncn2[C@@H]1O[C@H](C(=O)NC2CC2)[C@H](O)C1O` (some centres not stated) reads 7.98% (inactive). Still for that read-out and setting: the result for `COCC(=O)O[C@]1(CCN(C)CCCc2nc3ccccc3[nH]2)CCc2cc(F)ccc2[C@@H]1C(C)C` reads 11.6% (inactive). Regarding `CCn1cc(C(=O)O)c(=O)c2ccc(C)nc21`, the cell count in experiment [3] is 578. The inhibition in experiment [3] is -2.8% (inactive); in [4], -83.2% (inactive); in experiment [6], 5.42% (inactive); in experiment [10] it was 15.8% (inactive); in [11], 40.1% (inactive). The compound further displayed a nuclei count in [4] of 111%. Also, the z-score in [5] (setting [12]) is 2.22; in [5] (setting [13]), -0.0952; in experiment [5] (setting [14]) it was 0.302. Further, in experiment [7], the fluorescence slope was -0.455 (inactive). Besides, the NADPH fluorescence slope in experiment [8] was -3.9e-05 (inactive). Moreover, the slope in [9] is 0.00465 (inactive). Also, the result in experiment [1] was inactive. With `Nc1c(S(=O)(=O)O)cc(Nc2ccc(Nc3nc(Cl)nc(Nc4ccc(S(=O)(=O)O)cc4)n3)c(S(=O)(=O)O)c2)c2c1C(=O)c1ccccc1C2=O`, the inhibition in experiment [2] was 8.09% (inactive). The same measure, in the same setting: the figure for `O=C(CCc1ccc(O)cc1)c1c(O)cc(O)cc1O` is -0.519% (inactive). The same measure, in the same setting: the figure for `COc1ccccc1N1CCN(CCCCNS(=O)(=O)c2cccc3c(N(C)C)cccc23)CC1` is -0.327% (inactive). As to `O=C(O)c1cc(=O)c2ccccc2[nH]1`, the inhibition in experiment [2] was 9.15% (inactive). The same measure, in the same setting: the figure for `CC(=O)[C@]1(O)Cc2c(O)c3c(c(O)c2[C@@H](O[C@H]2C[C@H](N)[C@H](O)[C@H](C)O2)C1)C(=O)c1ccccc1C3=O` is -16.2% (inactive); for `Oc1ccc(C2CNCc3sccc32)cc1O` (configuration not stated) it is 10.1% (inactive); for `CC(C)NC[C@H](O)c1ccc(O)c(O)c1` it is 8.51% (inactive).

As for `CC(C)C[C@H](NC(=O)[C@H](O)[C@H](N)Cc1ccccc1)C(=O)O`, the inhibition in [2] was -10.7% (inactive). Take `CC(=O)/C(C)=N/O`: the inhibition in [2] was 1.74% (inactive). Same read-out and setting: the result for `COC(=O)c1c(-c2cc(OC)c(OC)c(OC)c2)c2ccc(OCc3ccccn3)cc2c(=O)n1-c1ccc(N)cc1` reads 2.92% (inactive); that for `COc1cccc(OC)c1OCCNCC1CSc2ccccc2O1` (configuration not stated), 10.3% (inactive); that for `NCCc1cnc[nH]1`, 2.56% (inactive). Same read-out and setting: the figure for `COc1cc2c(c(OC)c1OC)-c1ccc(OC)c(=O)cc1[C@@H](NC(C)=O)CC2` is 4.38% (inactive); for `NC1C=CC=C(C(=O)O)C1` (configuration not stated) it is -4.63% (inactive); for `Cc1cn([C@H]2C[C@@H](N=[N+]=[N-])[C@@H](CO)O2)c(=O)[nH]c1=O` it is -6.23% (inactive). Same read-out and setting: the figure for `NC(=O)c1ccccc1` is -2.55% (inactive); for `CC(=O)SCC[N+](C)(C)C` it is -2.92% (inactive).
